Test results published in PubChem BioAssay (EPA / NIEHS).
Several values for one entry are separate records, joined by “and”; a condition that tells them apart may be missing. Equal values may be shown once. Results filed as inconclusive are left out. Activity calls are given as the source filed them. The calls were made as follows, unless noted: active = hit-call score of the fitted dose curve at least 0.9, where 1 is the maximum; inactive = score below 0.9.

Legend:
[1] = biological target: human CYP2A6, CYP2A6 (gene 1548) (UniProt P11509); assay: NVS_ADME_hCYP2A6: NovaScreen (NVS) CYP450-related Enzyme Activity (ADME) Assay for human CYP2A6 (AID 2283099; active = hit-call score of the fitted dose curve at least 0.9, where 1 is the maximum)
How it was run: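 Loss of fluorescence signal relative to acetonitrile vehicle reported CYP2A6 inhibition in a cell-free system using insect-cell-derived enzyme. Readings were taken at 0.5 h; top concentration in follow-up dose series was 20 uM.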

[2] = biological target: human CYP2C8, CYP2C8 (gene 1558) (UniProt P10632); assay: NVS_ADME_hCYP2C8: NovaScreen (NVS) CYP450-related Enzyme Activity (ADME) Assay for human CYP2C8 (AID 2283104)
human CYP2C8, CYP2C8 (gene 1558), sequence (P10632 whole entry, looked up): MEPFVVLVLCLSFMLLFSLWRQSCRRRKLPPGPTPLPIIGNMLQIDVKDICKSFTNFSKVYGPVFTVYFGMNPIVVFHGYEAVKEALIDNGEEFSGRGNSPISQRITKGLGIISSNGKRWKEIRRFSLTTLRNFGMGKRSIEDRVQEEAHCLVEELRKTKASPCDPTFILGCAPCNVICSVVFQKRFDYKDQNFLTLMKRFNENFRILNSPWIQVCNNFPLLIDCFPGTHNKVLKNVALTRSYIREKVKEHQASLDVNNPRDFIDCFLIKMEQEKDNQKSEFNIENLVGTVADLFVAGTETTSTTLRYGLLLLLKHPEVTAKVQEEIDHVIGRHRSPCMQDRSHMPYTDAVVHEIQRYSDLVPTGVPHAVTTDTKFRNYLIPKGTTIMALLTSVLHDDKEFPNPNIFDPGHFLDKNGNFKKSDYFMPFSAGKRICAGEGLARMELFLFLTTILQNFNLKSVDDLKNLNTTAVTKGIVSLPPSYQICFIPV
How it was run: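 Fluorescence readout of substrate turnover by recombinant CYP2C8 after 0.5 h, baseline acetonitrile. Single-concentration duplicate screen at 10 uM preceded singleton concentration series (max 20 uM) for compounds passing the inhibition threshold.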

[3] = biological target: Cytochrome P450 3A4 (Homo sapiens) (UniProt P08684); assay: NVS_ADME_hCYP3A4: NovaScreen (NVS) CYP450-related Enzyme Activity (ADME) Assay for human CYP3A4 (AID 2283110; active = hit-call score of the fitted dose curve at least 0.9, where 1 is the maximum)
Cytochrome P450 3A4 (Homo sapiens), sequence (P08684 whole entry, looked up): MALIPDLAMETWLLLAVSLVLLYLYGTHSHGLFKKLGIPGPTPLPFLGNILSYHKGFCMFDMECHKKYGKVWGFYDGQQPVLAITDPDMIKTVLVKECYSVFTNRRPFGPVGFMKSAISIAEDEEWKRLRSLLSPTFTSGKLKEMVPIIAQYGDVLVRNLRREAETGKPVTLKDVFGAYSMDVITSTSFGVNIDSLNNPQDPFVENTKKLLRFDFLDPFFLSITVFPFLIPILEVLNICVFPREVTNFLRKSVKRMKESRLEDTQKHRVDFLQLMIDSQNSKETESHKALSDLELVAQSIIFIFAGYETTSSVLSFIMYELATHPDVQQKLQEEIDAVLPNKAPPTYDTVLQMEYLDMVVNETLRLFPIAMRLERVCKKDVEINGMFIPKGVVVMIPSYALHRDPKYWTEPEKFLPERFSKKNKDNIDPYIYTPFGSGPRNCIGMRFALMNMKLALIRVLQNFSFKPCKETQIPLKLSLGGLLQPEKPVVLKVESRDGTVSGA
How it was run: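 Activity is derived from decreased fluorescence intensity relative to acetonitrile, measured 0.33 hour after dosing insect-cell-expressed CYP3A4 in a cell-free format. Screening used 10 uM in duplicate before concentration-response follow-up.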

[4] = read-out: E-selectin (Homo sapiens) (UniProt P16581); assay: BSK_SAg_Eselectin: BioMAP Diversity Plus: SAg Assay for Eselectin Biomarker Activity (AID 2283091); conditions: primary human HUVEC with PBMC; actives raise or lower the signal
How it was run: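 Endpoint values derive from bidirectional fitting relative to DMSO, using ELISA-measured E-selectin in a human vascular co-culture (umbilical vein endothelium plus PBMC) sampled 24 h after dosing.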

[5] = BSK_SAg_PBMCCytotoxicity: PBMC Cytotoxicity Assessment in the BioMAP Diversity Plus: SAg Assay (AID 2283093); conditions: primary human HUVEC with PBMC;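 also: PBMC viability measured as Alamar Blue reduction fluorescence at 546/580 nm; fitted both ways against DMSO so a hit may be loss or gain of signal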;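 as to AC50: PBMC superantigen activated with SEB plus TSST-1 one hour after compound addition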
How it was run: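 Alamar Blue reduction (6 h, 546/580 nm) reports PBMC cytotoxicity after 90 h superantigen activation (SEB, TSST-1; 20 ng/mL final each) with 1 h compound pre-treatment. Gain or loss of signal fitted versus DMSO.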

[6] = read-out: Interleukin-8 (IL8), CXCL8 (gene 3576); assay: BSK_SAg_IL8: BioMAP Diversity Plus: SAg Assay for Interleukin-8 (IL8) Biomarker Activity (AID 2283094); conditions: primary human HUVEC with PBMC; actives raise or lower the signal
How it was run: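 HUVEC/PBMC co-culture, 24 h post-dose; IL-8 by ELISA. Gain or loss of signal fitted bidirectionally vs DMSO baseline.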

[7] = BSK_SAg_Proliferation: Cell Proliferation Assessment in the BioMAP Diversity Plus: SAg Assay (AID 2283095); conditions: primary human HUVEC with PBMC;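 also: relative cell number as total protein by SRB absorbance in sub-confluent culture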
How it was run: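 HUVEC/PBMC co-culture, 96-well. TCA-fixed (10%), 0.1% SRB stain, A560 at 96 h. Protein content used as viability readout; bidirectional fitting vs DMSO control.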

[8] = BSK_SAg_SRB: Viability Assessment in the BioMAP Diversity Plus: SAg Assay (AID 2283096); conditions: primary human HUVEC with PBMC;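 also: cells read one day after compound addition; hits may be either gain or loss of signal compared with DMSO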
How it was run: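 This overt-cytotoxicity endpoint quantifies protein in human endothelial/PBMC co-cultures at 24 h using SRB absorbance (560 nm) after trichloroacetic acid fixation. Values reflect signal change from the DMSO negative control, fitted bidirectionally.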

[9] = biological target: human CYP2D6, CYP2D6 (gene 1565) (UniProt P10635); assay: NVS_ADME_hCYP2D6: NovaScreen (NVS) CYP450-related Enzyme Activity (ADME) Assay for human CYP2D6 (AID 2283107; active = hit-call score of the fitted dose curve at least 0.9, where 1 is the maximum)
human CYP2D6, CYP2D6 (gene 1565), sequence (P10635 whole entry, looked up): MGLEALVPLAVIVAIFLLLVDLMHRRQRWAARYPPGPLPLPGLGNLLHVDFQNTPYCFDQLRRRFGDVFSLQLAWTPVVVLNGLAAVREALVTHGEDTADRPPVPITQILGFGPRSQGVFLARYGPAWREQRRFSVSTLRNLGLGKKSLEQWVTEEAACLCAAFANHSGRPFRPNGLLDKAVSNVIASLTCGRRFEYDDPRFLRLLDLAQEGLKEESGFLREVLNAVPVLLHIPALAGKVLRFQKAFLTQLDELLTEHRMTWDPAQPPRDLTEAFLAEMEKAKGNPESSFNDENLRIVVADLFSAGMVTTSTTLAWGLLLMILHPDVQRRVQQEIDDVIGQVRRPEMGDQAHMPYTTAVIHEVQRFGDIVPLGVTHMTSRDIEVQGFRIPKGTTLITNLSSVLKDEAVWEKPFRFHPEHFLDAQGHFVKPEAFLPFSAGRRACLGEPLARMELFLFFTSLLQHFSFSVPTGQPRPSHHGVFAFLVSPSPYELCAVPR
How it was run: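 Biochemical fluorescence assay, insect-cell-derived enzyme. Read at 1 h; inhibition taken from loss of signal against acetonitrile. Screened at 10 uM in duplicate, with concentration series for actives.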

[10] = biological target: Cytochrome P450 2C18 (Homo sapiens) (UniProt P33260); assay: NVS_ADME_hCYP2C18: NovaScreen (NVS) CYP450-related Enzyme Activity (ADME) Assay for human CYP2C18 (AID 2283103)
Cytochrome P450 2C18 (Homo sapiens), sequence (P33260 whole entry, looked up): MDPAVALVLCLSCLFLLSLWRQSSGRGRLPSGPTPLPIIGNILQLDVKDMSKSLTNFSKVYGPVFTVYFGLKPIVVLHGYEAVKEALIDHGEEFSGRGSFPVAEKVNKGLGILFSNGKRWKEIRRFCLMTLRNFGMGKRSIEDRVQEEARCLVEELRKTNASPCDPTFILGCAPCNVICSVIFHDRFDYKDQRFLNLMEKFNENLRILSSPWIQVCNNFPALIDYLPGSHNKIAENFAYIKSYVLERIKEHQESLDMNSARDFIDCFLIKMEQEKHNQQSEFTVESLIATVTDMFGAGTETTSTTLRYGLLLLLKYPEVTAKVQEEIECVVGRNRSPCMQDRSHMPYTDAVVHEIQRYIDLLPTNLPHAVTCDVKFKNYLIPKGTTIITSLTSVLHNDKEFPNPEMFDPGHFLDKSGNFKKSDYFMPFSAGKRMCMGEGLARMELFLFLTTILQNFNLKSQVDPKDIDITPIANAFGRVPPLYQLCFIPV
How it was run: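 Enzyme activity measured by fluorescence 0.5 h after compound addition, using recombinant CYP2C18 and a specific substrate. Actives from duplicate 10 uM screening were retested in concentration series (top 20 uM); acetonitrile served as negative baseline.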

[11] = biological target: Cytochrome P450 2C19 (Homo sapiens) (UniProt P33261); assay: NVS_ADME_hCYP2C19: NovaScreen (NVS) CYP450-related Enzyme Activity (ADME) Assay for human CYP2C19 (AID 2283113; active = hit-call score of the fitted dose curve at least 0.9, where 1 is the maximum;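 also: potency for inhibition seen as loss of fluorescent signal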)
How it was run: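 Biochemical CYP2C19 inhibition screen: insect-cell recombinant protein plus fluorescent substrate, 1 h, fluorescence intensity. Acetonitrile defined baseline activity. Single 10 uM concentration in duplicate, with concentration-response follow-up for actives.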

[12] = biological target: human CYP1A1, CYP1A1 (gene 1543) (UniProt P04798); assay: NVS_ADME_hCYP1A1: NovaScreen (NVS) CYP450-related Enzyme Activity (ADME) Assay for human CYP1A1 (AID 2283100; active = hit-call score of the fitted dose curve at least 0.9, where 1 is the maximum)
human CYP1A1, CYP1A1 (gene 1543), sequence (P04798 whole entry, looked up): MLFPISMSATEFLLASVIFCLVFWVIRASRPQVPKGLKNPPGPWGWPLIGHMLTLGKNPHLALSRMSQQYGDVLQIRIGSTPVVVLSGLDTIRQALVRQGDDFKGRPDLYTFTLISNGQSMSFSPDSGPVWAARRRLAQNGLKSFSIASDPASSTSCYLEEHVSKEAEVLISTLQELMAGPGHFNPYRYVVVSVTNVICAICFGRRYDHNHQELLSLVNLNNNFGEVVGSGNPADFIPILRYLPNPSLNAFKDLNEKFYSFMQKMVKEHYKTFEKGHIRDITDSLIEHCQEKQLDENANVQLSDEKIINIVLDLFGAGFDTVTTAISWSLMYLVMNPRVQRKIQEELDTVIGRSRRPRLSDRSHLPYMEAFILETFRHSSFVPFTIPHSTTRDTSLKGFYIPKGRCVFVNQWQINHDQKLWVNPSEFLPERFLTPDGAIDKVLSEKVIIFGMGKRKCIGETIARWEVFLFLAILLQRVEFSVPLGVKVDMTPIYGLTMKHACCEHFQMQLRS
How it was run: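 Inhibition of recombinant CYP1A1 turnover was assessed fluorometrically in a biochemical format 1 h after compound exposure. Testing began at 10 uM in duplicate and progressed to concentration series reaching 20 uM, with on-plate positive and negative controls.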

[13] = biological target: human CYP2B6, CYP2B6 (gene 1555) (UniProt P20813); assay: NVS_ADME_hCYP2B6: NovaScreen (NVS) CYP450-related Enzyme Activity (ADME) Assay for human CYP2B6 (AID 2283101; active = hit-call score of the fitted dose curve at least 0.9, where 1 is the maximum)
human CYP2B6, CYP2B6 (gene 1555), sequence (P20813 whole entry, looked up): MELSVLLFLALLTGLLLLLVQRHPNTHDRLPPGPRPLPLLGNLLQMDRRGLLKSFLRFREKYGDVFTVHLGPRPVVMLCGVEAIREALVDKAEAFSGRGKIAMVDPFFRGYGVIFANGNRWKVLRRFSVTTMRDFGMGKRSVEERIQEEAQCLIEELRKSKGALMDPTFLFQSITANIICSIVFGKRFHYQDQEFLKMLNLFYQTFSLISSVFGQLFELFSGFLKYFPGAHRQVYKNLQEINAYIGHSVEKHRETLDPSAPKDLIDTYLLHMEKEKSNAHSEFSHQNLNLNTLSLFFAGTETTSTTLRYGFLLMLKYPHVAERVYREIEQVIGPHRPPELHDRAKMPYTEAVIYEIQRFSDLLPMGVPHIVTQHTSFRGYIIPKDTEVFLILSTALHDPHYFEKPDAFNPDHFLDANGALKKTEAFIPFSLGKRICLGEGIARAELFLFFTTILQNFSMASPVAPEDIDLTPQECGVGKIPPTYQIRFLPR
How it was run: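 Recombinant human CYP2B6 with fluorogenic substrate, read by fluorescence intensity 1 h after dosing. Primary screen in duplicate at 10 uM, actives followed in concentration series; signal loss relative to acetonitrile control.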

[14] = biological target: human CYP1A2, CYP1A2 (gene 1544) (UniProt P05177); assay: NVS_ADME_hCYP1A2: NovaScreen (NVS) CYP450-related Enzyme Activity (ADME) Assay for human CYP1A2 (AID 2283102; active = hit-call score of the fitted dose curve at least 0.9, where 1 is the maximum;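 also: potency for inhibition since loss of fluorescence marks reduced CYP1A2 activity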)
How it was run: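 Inhibition scored as decrease in fluorescent product versus acetonitrile negative control. Enzyme: insect-cell recombinant human CYP1A2, substrate-specific, cell-free. Reading at 0.5 h; 10 uM duplicate initial screen with positive and negative controls on every plate.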

[15] = biological target: human CYP2J2, CYP2J2 (gene 1573) (UniProt P51589); assay: NVS_ADME_hCYP2J2: NovaScreen (NVS) CYP450-related Enzyme Activity (ADME) Assay for human CYP2J2 (AID 2283106; active = hit-call score of the fitted dose curve at least 0.9, where 1 is the maximum)
How it was run: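 Chemicals were first tested at 10 uM in duplicate, and hits meeting criteria such as 30% inhibition were run in singleton concentration series with a 20 uM top concentration. Enzyme activity of recombinant CYP2J2 was measured by fluorescence after 1 h, relative to acetonitrile.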

[16] = biological target: human CYP2C9, CYP2C9 (gene 1559) (UniProt P11712); assay: NVS_ADME_hCYP2C9: NovaScreen (NVS) CYP450-related Enzyme Activity (ADME) Assay for human CYP2C9 (AID 2283108; active = hit-call score of the fitted dose curve at least 0.9, where 1 is the maximum)
human CYP2C9, CYP2C9 (gene 1559), sequence (P11712 whole entry, looked up): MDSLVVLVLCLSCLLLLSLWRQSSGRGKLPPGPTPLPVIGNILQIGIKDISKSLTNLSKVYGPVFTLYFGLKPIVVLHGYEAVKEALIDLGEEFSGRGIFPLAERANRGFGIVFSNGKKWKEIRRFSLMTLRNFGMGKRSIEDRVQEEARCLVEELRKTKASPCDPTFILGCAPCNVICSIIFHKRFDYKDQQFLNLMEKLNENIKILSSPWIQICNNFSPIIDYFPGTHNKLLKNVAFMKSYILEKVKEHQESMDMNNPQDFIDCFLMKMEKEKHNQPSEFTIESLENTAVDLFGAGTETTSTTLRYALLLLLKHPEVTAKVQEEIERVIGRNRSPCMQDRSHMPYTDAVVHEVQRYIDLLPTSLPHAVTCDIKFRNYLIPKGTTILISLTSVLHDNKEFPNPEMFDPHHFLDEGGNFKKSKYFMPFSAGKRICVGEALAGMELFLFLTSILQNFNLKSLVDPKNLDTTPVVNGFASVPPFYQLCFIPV
How it was run: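 Cell-free assay of recombinant human CYP2C9 produced in Sf9 cells, with enzyme activity read by fluorescence intensity 0.75 h after compound addition. Loss of signal versus an acetonitrile negative control indicates inhibition. Primary screen used 10 uM in duplicate; actives were retested in concentration series.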

[17] = biological target: rat CYP2A1, Cyp2a1 (gene 24894) (UniProt P11711); assay: NVS_ADME_rCYP2A1: NovaScreen (NVS) CYP450-related Enzyme Activity (ADME) Assay for rat CYP2A1 (AID 2283114)
How it was run: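 Cell-free fluorescence enzyme-activity read on recombinant rat CYP2A1, taken 0.75 h post-dosing. Compounds were screened in duplicate at 10 uM, then hits tested in concentration series (max 20 uM); inhibition scored relative to acetonitrile baseline.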

[18] = biological target: human CYP4F12, CYP4F12 (gene 66002) (UniProt Q9HCS2); assay: NVS_ADME_hCYP4F12: NovaScreen (NVS) CYP450-related Enzyme Activity (ADME) Assay for human CYP4F12 (AID 2283111; active = hit-call score of the fitted dose curve at least 0.9, where 1 is the maximum)
How it was run: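 Recombinant enzyme with a fluorescent substrate, signal read at 0.5 h post-dose; activity loss analysed relative to acetonitrile. Compounds first run in duplicate at 10 uM, with follow-up concentration-response testing of actives.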

[19] = biological target: human CYP19A1, CYP19A1 (gene 1588) (UniProt P11511); assay: NVS_ADME_hCYP19A1: NovaScreen (NVS) CYP450-related Enzyme Activity (ADME) Assay for human CYP19A1 (AID 2283098; active = hit-call score of the fitted dose curve at least 0.9, where 1 is the maximum;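 as to AC50: potency for inhibitors seen as loss of fluorescent enzyme signal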)
human CYP19A1, CYP19A1 (gene 1588), sequence (P11511 whole entry, looked up): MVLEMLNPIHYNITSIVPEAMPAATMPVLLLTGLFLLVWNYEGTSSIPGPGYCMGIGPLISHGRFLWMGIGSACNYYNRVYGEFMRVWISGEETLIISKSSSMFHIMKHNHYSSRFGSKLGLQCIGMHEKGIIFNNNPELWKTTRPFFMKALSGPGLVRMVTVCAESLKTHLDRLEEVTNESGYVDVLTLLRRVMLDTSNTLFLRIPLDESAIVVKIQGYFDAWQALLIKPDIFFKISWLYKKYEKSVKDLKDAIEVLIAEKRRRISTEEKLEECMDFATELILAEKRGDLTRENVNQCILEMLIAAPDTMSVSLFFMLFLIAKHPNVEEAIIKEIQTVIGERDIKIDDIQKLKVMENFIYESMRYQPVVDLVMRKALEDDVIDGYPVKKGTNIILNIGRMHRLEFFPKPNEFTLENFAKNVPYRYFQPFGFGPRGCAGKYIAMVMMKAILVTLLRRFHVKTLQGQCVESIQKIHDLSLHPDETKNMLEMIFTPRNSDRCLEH
How it was run: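 Compounds were first screened at 10 uM in duplicate against purified enzyme, with a fluorogenic substrate and fluorescence intensity detection after 0.5 h. Inhibition appears as reduced signal against acetonitrile control.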

Measured: AC50

E-selectin (Homo sapiens), sequence (P16581 whole entry, looked up): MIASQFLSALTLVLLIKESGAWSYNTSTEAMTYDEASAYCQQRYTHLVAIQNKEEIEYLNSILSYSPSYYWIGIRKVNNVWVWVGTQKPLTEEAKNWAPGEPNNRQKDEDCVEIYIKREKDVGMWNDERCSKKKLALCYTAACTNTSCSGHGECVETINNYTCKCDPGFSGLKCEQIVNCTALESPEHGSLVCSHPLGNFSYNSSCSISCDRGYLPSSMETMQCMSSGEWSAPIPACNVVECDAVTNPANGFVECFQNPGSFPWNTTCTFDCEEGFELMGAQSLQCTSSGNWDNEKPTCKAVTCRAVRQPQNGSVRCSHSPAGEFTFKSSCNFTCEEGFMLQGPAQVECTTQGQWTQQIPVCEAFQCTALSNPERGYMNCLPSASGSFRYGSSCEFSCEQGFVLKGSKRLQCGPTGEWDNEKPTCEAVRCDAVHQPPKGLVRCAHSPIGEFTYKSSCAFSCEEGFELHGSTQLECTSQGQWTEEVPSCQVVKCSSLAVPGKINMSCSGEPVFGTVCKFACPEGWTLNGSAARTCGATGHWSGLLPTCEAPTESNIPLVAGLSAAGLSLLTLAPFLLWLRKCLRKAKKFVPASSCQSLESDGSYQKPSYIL

COP(=S)(OC)Oc1ccc([N+](=O)[O-])c(C)c1
inactive: [2]
active: [1] 1.98 µM

CCCCOCN(C(=O)CCl)c1c(CC)cccc1CC
active: [3] 9.74 µM

CC1(C)CON(Cc2ccccc2Cl)C1=O
inactive: [4] | [5] | [6] | [7]

Cn1c(-c2ccccc2)cc(-c2ccccc2)[n+]1C
inactive: [8]
active: [4] 4.84 µM | [5] 3.97 µM | [6] 4.04 µM | [7] 3.16 µM | [9] 5.06 µM

CCOc1cc(C(C)(C)C)ccc1C1COC(c2c(F)cccc2F)=N1 (stereo not given)
active: [4] 16.5 µM | [5] 28.9 µM | [6] 18.6 µM | [7] 11.9 µM | [11] 7.62 µM
inactive: [10]

COP(=S)(OC)SCn1nnc2ccccc2c1=O
active: [4] 10.4 µM | [7] 30.2 µM | [12] 0.363 µM | [13] 0.302 µM | [14] 2.79 µM | [10] 1.93 µM | [2] 6.73 µM | [15] 1.87 µM | [9] 4.19 µM | [16] 5.2 µM | [11] 0.257 µM | [17] 3.24 µM
inactive: [5] | [6]

COC(=O)c1c(C(F)F)nc(C(F)(F)F)c(C2=NCCS2)c1CC(C)C
inactive: [6]
active: [4] 20 µM | [5] 12.1 µM | [7] 14.6 µM | [8] 32.5 µM | [13] 5.93 µM | [14] 0.561 µM | [10] 1.88 µM | [11] 1.27 µM

COCC(C)N(C(=O)CCl)c1c(C)csc1C (stereo not given)
active: [4] 10.7 µM
inactive: [5] | [6] | [7]

Cc1nc(N(C)C)nc(OC(=O)N(C)C)c1C
inactive: [4] | [5] | [6] | [7]

CCCCC(O)(Cn1cncn1)c1ccc(Cl)cc1Cl (stereo not given)
active: [4] 22.5 µM | [7] 29.9 µM | [13] 1.07 µM | [10] 1.59 µM | [16] 0.554 µM | [18] 2.52 µM | [11] 0.426 µM | [17] 1.3 µM
inactive: [5] | [6]

CCCN(CC)CC1COC2(CCC(C(C)(C)C)CC2)O1 (stereo not given)
inactive: [8] | [16]
active: [4] 12.9 µM | [5] 12.2 µM | [6] 12.1 µM | [7] 6.99 µM

CC(C)(C)C(=O)C(Oc1ccc(Cl)cc1)n1cncn1 (stereo not given)
active: [19] 2.38 µM | [12] 1.62 µM | [10] 8.28 µM | [16] 6.98 µM and 4.65 µM | [3] 5.81 µM | [11] 1.32 µM
inactive: [4] | [5] | [6] | [7] | [8]

CC(C)=CC1C(C(=O)OCc2coc(Cc3ccccc3)c2)C1(C)C (stereo not given)
inactive: [8]
active: [4] 16.6 µM | [5] 5.08 µM | [6] 12.7 µM | [7] 15.7 µM | [19] 0.444 µM | [16] 5.84 µM | [11] 8.7 µM

OC(c1ccc(Cl)cc1)(c1ccc(Cl)cc1)C(Cl)(Cl)Cl
active: [4] 27.2 µM | [5] 20 µM | [6] 27.9 µM | [7] 15 µM | [11] 0.806 µM
inactive: [19] | [3]

COC(=O)N(C(=O)N1CO[C@@]2(C(=O)OC)Cc3cc(Cl)ccc3C2=N1)c1ccc(OC(F)(F)F)cc1
inactive: [4] | [5] | [16]
active: [6] 5.25 µM | [7] 7.29 µM | [11] 0.102 µM

CCOc1nc(F)cc2nc(S(=O)(=O)Nc3c(Cl)cccc3Cl)nn12
inactive: [4] | [5] | [6] | [7] | [8]

Cc1ccc(N=CN(C)C=Nc2ccc(C)cc2C)c(C)c1
active: [4] 26.5 µM | [5] 34.9 µM | [7] 21.7 µM | [8] 33.2 µM | [11] 5.27 µM
inactive: [6] | [9]

CS(=O)(=O)c1cc(C(F)(F)F)ccc1C(=O)c1cnoc1C1CC1
inactive: [4] | [5] | [6] | [7] | [9]
